# Measurements: PubChem BioAssay (NCI)
# Compounds without any hit were thinned out: in the full panel of roughly 79,000, 15% have a hit. Values without a mark were called inactive. Activity calls are given as the source filed them. Rule as the data show it: active = growth inhibition above about 70%; inactive = the rest.
# Legend:
# [1] = NCI Yeast Anticancer Drug Screen. Data for the rad52 strain (AID 147);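 also: 0% = growth of vehicle-treated control cultures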; conditions: S. cerevisiae rad52 mutant growth inhibition, active compounds read high
# Outline: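 Inhibition of yeast growth, referenced to vehicle controls, was the measured output for a strain with defective DNA damage repair.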
# [2] = NCI Yeast Anticancer Drug Screen. Data for the wt1 strain (AID 149);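 also: 0% = growth of vehicle-treated wt1 cultures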; conditions: S. cerevisiae wt1 strain (SPY 50644) growth inhibition, active compounds read high
# Outline: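 wt1 yeast, compound-treated; % growth inhibition vs vehicle control.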
# [3] = NCI Yeast Anticancer Drug Screen. Data for the rad50EPP+ strain (AID 151);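 also: 0% = growth of vehicle-treated control cultures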; conditions: S. cerevisiae rad50 mutant strain, active compounds read high
# Outline: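 Genetically defined yeast (rad50EPP+, DNA damage repair alteration) is grown with compound, and inhibition of growth is expressed relative to vehicle-treated controls.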
# [4] = NCI Yeast Anticancer Drug Screen. Data for the mgt1 strain (AID 153); conditions: S. cerevisiae mgt1 mutant growth inhibition, active compounds read high
# Outline: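 In the mgt1 strain, test compounds were added and growth inhibition was determined relative to vehicle-treated controls.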
# [5] = NCI Yeast Anticancer Drug Screen. Data for the rad50 strain (AID 155);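 also: 0% = growth of vehicle-only cultures of the same strain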; conditions: S. cerevisiae rad50 strain growth inhibition, active compounds read high
# Outline: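 Genetically altered yeast (DNA repair pathway); compound treatment; growth inhibition vs vehicle ctrl.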
# [6] = NCI Yeast Anticancer Drug Screen. Data for the mec2-1 strain (AID 157); conditions: S. cerevisiae mec2-1 strain, active compounds read high
# Outline: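 Each compound was tested on mec2-1 yeast, a strain altered in DNA damage repair or cell cycle control. Growth inhibition is reported relative to vehicle.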
# [7] = NCI Yeast Anticancer Drug Screen. Data for the sgs1 mgt1 strain (AID 161);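 also: 0% = growth of cultures given vehicle only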; conditions: S. cerevisiae sgs1 mgt1 strain, active compounds read high
# Outline: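 Mutant yeast exposed to compound; growth scored against vehicle-only wells.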
# [8] = NCI Yeast Anticancer Drug Screen. Data for the CLN2oe strain (AID 163);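 also: 0% = growth of vehicle-only control cultures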; conditions: S. cerevisiae CLN2oe strain, active compounds read high
# Outline: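 First, the altered yeast strain was treated with each compound; second, its growth was measured; finally, inhibition was derived by comparison with vehicle controls.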
# [9] = NCI Yeast Anticancer Drug Screen. Data for the cln2 rad14 strain (AID 165);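 also: 0% = growth equal to vehicle treated cultures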; conditions: S. cerevisiae cln2 rad14 strain, active compounds read high
# Outline: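 Test compounds were added to cln2 rad14 yeast cultures; inhibition of growth was then determined by comparison with vehicle treatment.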
# [10] = NCI Yeast Anticancer Drug Screen. Data for the bub3 strain (AID 167); conditions: S. cerevisiae bub3 mutant strain, active compounds read high
# Outline: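 Yeast carrying a defined mutation is treated with each compound, and growth is compared with that of vehicle-exposed cells to give inhibition.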
# [11] = NCI Yeast Anticancer Drug Screen. Data for the wt2 strain (AID 169);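 also: 0% = growth of vehicle-treated yeast cultures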; conditions: S. cerevisiae wt2 strain growth inhibition, active compounds read high
# Outline: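 The panel's yeast strains carry defined changes in DNA repair or cell cycle genes. Each strain is grown with compound, and growth loss is scored relative to vehicle.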
# [12] = NCI Yeast Anticancer Drug Screen. Data for the mlh1 strain (AID 171);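 also: 0% = growth of vehicle-treated control cultures of the same strain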; conditions: S. cerevisiae mlh1 strain growth inhibition, active compounds read high
# Outline: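 Inhibition values reflect reduced yeast growth in the presence of compound, referenced to vehicle controls, using a strain chosen for its alteration in DNA repair or cell cycle control.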
# [13] = NCI Yeast Anticancer Drug Screen. Data for the sgs1 strain (AID 173);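 also: 0% = growth of vehicle-only control cultures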; conditions: S. cerevisiae sgs1 mutant, active compounds read high
# Outline: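 Vehicle-treated cultures served as reference for growth inhibition of a yeast strain altered in DNA damage repair or cell cycle control after compound exposure.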
# [14] = NCI Yeast Anticancer Drug Screen. Data for the mlh1 rad18 strain (AID 175); conditions: S. cerevisiae mlh1 rad18 strain growth inhibition, active compounds read high
# Outline: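 Inhibition values reflect reduced growth of mutant yeast versus vehicle-treated controls following compound exposure; the mutations affect DNA damage repair.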
# [15] = NCI Yeast Anticancer Drug Screen. Data for the rad18 strain (AID 177); conditions: S. cerevisiae rad18 mutant growth inhibition, active compounds read high
# Outline: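 Steps: expose repair-mutant yeast to compound; measure growth; express as inhibition relative to vehicle control.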
# [16] = at 5.0 µM (retest, dose inferred, filed as 0.5)
# [17] = at 50.0 µM (retest, dose inferred, filed as 5.0)
compound,measurement,setting,value
BrCC[P+](c1ccccc1)(c1ccccc1)c1ccccc1,growth inhibition,[1]; at 1.2 µM,-39%
same,growth inhibition,[1]; at 3.7 µM,-45%
same,growth inhibition,[1]; at 11.0 µM,58%
same,growth inhibition,[1]; at 33.0 µM,94% (active)
same,growth inhibition,[1]; at 100.0 µM,96% (active)
same,growth inhibition,[2]; at 1.2 µM,-60%
same,growth inhibition,[2]; at 3.7 µM,-56%
same,growth inhibition,[2]; at 11.0 µM,-4%
same,growth inhibition,[2]; at 33.0 µM,96% (active)
same,growth inhibition,[2]; at 100.0 µM,98% (active)
same,growth inhibition,[3]; at 1.2 µM,-44%
same,growth inhibition,[3]; at 3.7 µM,-47%
same,growth inhibition,[3]; at 11.0 µM,19%
same,growth inhibition,[3]; at 33.0 µM,88% (active)
same,growth inhibition,[3]; at 100.0 µM,95% (active)
same,growth inhibition,[4]; at 1.2 µM,-61%
same,growth inhibition,[4]; at 3.7 µM,-53%
same,growth inhibition,[4]; at 11.0 µM,-7%
same,growth inhibition,[4]; at 33.0 µM,94% (active)
same,growth inhibition,[4]; at 100.0 µM,98% (active)
same,growth inhibition,[5]; at 1.2 µM,-36%
same,growth inhibition,[5]; at 3.7 µM,-30%
same,growth inhibition,[5]; [16],19%
same,growth inhibition,[5]; at 11.0 µM,54%
same,growth inhibition,[5]; at 33.0 µM,94% (active)
same,growth inhibition,[5]; [17],97% (active)
same,growth inhibition,[5]; at 50.0 µM,84.7% (active)
same,growth inhibition,[5]; at 100.0 µM,95% (active)
same,growth inhibition,[6]; at 1.2 µM,-74%
same,growth inhibition,[6]; at 3.7 µM,-63%
same,growth inhibition,[6]; [16],16%
same,growth inhibition,[6]; at 11.0 µM,14%
same,growth inhibition,[6]; at 33.0 µM,95% (active)
same,growth inhibition,[6]; [17],98% (active)
same,growth inhibition,[6]; at 50.0 µM,90.2% (active)
same,growth inhibition,[6]; at 100.0 µM,97% (active)
same,growth inhibition,[7]; [16],49%
same,growth inhibition,[7]; [17],99% (active)
same,growth inhibition,[7]; at 50.0 µM,87% (active)
same,growth inhibition,[8]; at 1.2 µM,-21%
same,growth inhibition,[8]; at 3.7 µM,-22%
same,growth inhibition,[8]; at 11.0 µM,2%
same,growth inhibition,[8]; at 33.0 µM,90% (active)
same,growth inhibition,[8]; at 100.0 µM,95% (active)
same,growth inhibition,[9]; [16],43%
same,growth inhibition,[9]; [17],98% (active)
same,growth inhibition,[9]; at 50.0 µM,73.8% (active)
same,growth inhibition,[10]; at 1.2 µM,-70%
same,growth inhibition,[10]; at 3.7 µM,-32%
same,growth inhibition,[10]; [16],47%
same,growth inhibition,[10]; at 11.0 µM,32%
same,growth inhibition,[10]; at 33.0 µM,93% (active)
same,growth inhibition,[10]; [17],98% (active)
same,growth inhibition,[10]; at 50.0 µM,87.8% (active)
same,growth inhibition,[10]; at 100.0 µM,97% (active)
same,growth inhibition,[11]; at 1.2 µM,-15%
same,growth inhibition,[11]; at 3.7 µM,-5%
same,growth inhibition,[11]; at 11.0 µM,15%
same,growth inhibition,[11]; at 33.0 µM,88% (active)
same,growth inhibition,[11]; at 100.0 µM,95% (active)
same,growth inhibition,[12]; at 1.2 µM,-38%
same,growth inhibition,[12]; at 3.7 µM,-70%
same,growth inhibition,[12]; at 11.0 µM,28%
same,growth inhibition,[12]; at 33.0 µM,93% (active)
same,growth inhibition,[12]; at 100.0 µM,97% (active)
same,growth inhibition,[13]; at 1.2 µM,-35%
same,growth inhibition,[13]; at 3.7 µM,-56%
same,growth inhibition,[13]; at 11.0 µM,-40%
same,growth inhibition,[13]; at 33.0 µM,89% (active)
same,growth inhibition,[13]; at 100.0 µM,94% (active)
same,growth inhibition,[14]; [16],5%
same,growth inhibition,[14]; [17],96% (active)
same,growth inhibition,[14]; at 50.0 µM,83.6% (active)
same,growth inhibition,[15]; at 1.2 µM,-59%
same,growth inhibition,[15]; at 3.7 µM,-42%
same,growth inhibition,[15]; at 11.0 µM,54%
same,growth inhibition,[15]; at 33.0 µM,95% (active)
same,growth inhibition,[15]; at 100.0 µM,95% (active)
CCN(CC)CCN1C(=O)c2cccc3cc(OC)cc(c23)C1=O,growth inhibition,[1]; at 1.2 µM,8%
same,growth inhibition,[1]; at 3.7 µM,48%
same,growth inhibition,[1]; at 11.0 µM,72% (active)
same,growth inhibition,[1]; at 33.0 µM,91% (active)
same,growth inhibition,[1]; at 100.0 µM,93% (active)
same,growth inhibition,[2]; at 1.2 µM,-5%
same,growth inhibition,[2]; at 3.7 µM,1%
same,growth inhibition,[2]; at 11.0 µM,-3%
same,growth inhibition,[2]; at 33.0 µM,-7%
same,growth inhibition,[2]; at 100.0 µM,-1%
same,growth inhibition,[3]; at 1.2 µM,9%
same,growth inhibition,[3]; at 3.7 µM,37%
same,growth inhibition,[3]; at 11.0 µM,60%
same,growth inhibition,[3]; at 33.0 µM,86% (active)
same,growth inhibition,[3]; at 100.0 µM,93% (active)
same,growth inhibition,[4]; at 1.2 µM,-10%
same,growth inhibition,[4]; at 3.7 µM,-12%
same,growth inhibition,[4]; at 11.0 µM,-10%
same,growth inhibition,[4]; at 33.0 µM,-4%
same,growth inhibition,[4]; at 100.0 µM,1%
same,growth inhibition,[5]; at 1.2 µM,4%
same,growth inhibition,[5]; at 3.7 µM,43%
same,growth inhibition,[5]; [16],31%
same,growth inhibition,[5]; at 11.0 µM,74% (active)
same,growth inhibition,[5]; at 33.0 µM,90% (active)
same,growth inhibition,[5]; [17],94% (active)
same,growth inhibition,[5]; at 50.0 µM,79.6% (active)
same,growth inhibition,[5]; at 100.0 µM,93% (active)
same,growth inhibition,[6]; at 1.2 µM,-10%
same,growth inhibition,[6]; at 3.7 µM,-3%
same,growth inhibition,[6]; [16],5%
same,growth inhibition,[6]; at 11.0 µM,-12%
same,growth inhibition,[6]; at 33.0 µM,-14%
same,growth inhibition,[6]; [17],19%
same,growth inhibition,[6]; at 50.0 µM,1.45%
same,growth inhibition,[6]; at 100.0 µM,16%
same,growth inhibition,[7]; [16],13%
same,growth inhibition,[7]; [17],27%
same,growth inhibition,[7]; at 50.0 µM,-4.05%
same,growth inhibition,[8]; at 1.2 µM,2%
same,growth inhibition,[8]; at 3.7 µM,-4%
same,growth inhibition,[8]; at 11.0 µM,5%
same,growth inhibition,[8]; at 33.0 µM,7%
same,growth inhibition,[8]; at 100.0 µM,24%
same,growth inhibition,[9]; [16],27%
same,growth inhibition,[9]; [17],18%
same,growth inhibition,[9]; at 50.0 µM,-3.8%
same,growth inhibition,[10]; at 1.2 µM,-9%
same,growth inhibition,[10]; at 3.7 µM,-3%
same,growth inhibition,[10]; [16],11%
same,growth inhibition,[10]; at 11.0 µM,-7%
same,growth inhibition,[10]; at 33.0 µM,1%
same,growth inhibition,[10]; [17],15%
same,growth inhibition,[10]; at 50.0 µM,-22.1%
same,growth inhibition,[10]; at 100.0 µM,11%
same,growth inhibition,[12]; at 1.2 µM,-24%
same,growth inhibition,[12]; at 3.7 µM,-5%
same,growth inhibition,[12]; at 11.0 µM,-7%
same,growth inhibition,[12]; at 33.0 µM,-15%
same,growth inhibition,[12]; at 100.0 µM,9%
same,growth inhibition,[13]; at 1.2 µM,-4%
same,growth inhibition,[13]; at 3.7 µM,40%
same,growth inhibition,[13]; at 11.0 µM,42%
same,growth inhibition,[13]; at 33.0 µM,36%
same,growth inhibition,[13]; at 100.0 µM,42%
same,growth inhibition,[14]; [16],12%
same,growth inhibition,[14]; [17],36%
same,growth inhibition,[14]; at 50.0 µM,-14.2%
same,growth inhibition,[15]; at 1.2 µM,7%
same,growth inhibition,[15]; at 3.7 µM,-2%
same,growth inhibition,[15]; at 11.0 µM,-13%
same,growth inhibition,[15]; at 33.0 µM,-12%
same,growth inhibition,[15]; at 100.0 µM,12%
